Reference: PubChem BioAssay (EPA / NIEHS)
Records with an inconclusive call do not appear. Activity calls are given as the source filed them. How the source made its calls, unless noted: active means hit-call score of the fitted dose curve at least 0.9, where 1 is the maximum; inconclusive means response in the unintended direction; inactive means score below 0.9.

Experiments:
[1] = ATG_TCF_b_cat_CIS: Attagene CIS-FACTORIAL HepG2 Assay for human T-Cell-Factor with beta-catenin (TCF/b-cat) (AID 2282965; active means hit-call score of the fitted dose curve at least 0.9, where 1 is the maximum; inactive means score below 0.9); conditions: HepG2 TCF/beta-catenin cis-reporter transcription, actives raise or lower the signal
Outline: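 Cells of the HepG2 line carry transiently transfected reporter units whose promoters respond to endogenous factors. Twenty-four hours post-dosing, reporter mRNA induction is measured by fluorescent RT-PCR and capillary electrophoresis, with DMSO as baseline.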

[2] = ATG_TAL_CIS: Attagene CIS-FACTORIAL HepG2 Assay for human TAL Basal Promoter (AID 2282966; active means hit-call score of the fitted dose curve at least 0.9, where 1 is the maximum; inactive means score below 0.9;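 further: background control endpoint measuring basal TAL promoter reporter mRNA not a specific factor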); conditions: HepG2 Attagene cis-factorial TAL promoter reporter; actives raise or lower the signal
Outline: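 RT-PCR plus capillary electrophoresis quantifies reporter mRNA induction in transiently transfected HepG2 cells after 24 h chemical treatment. DMSO serves as negative control and baseline for bidirectional fitting.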

[3] = ATG_TGFb_CIS: Attagene CIS-FACTORIAL HepG2 Assay for human Transforming Growth Factor (TGF) (AID 2282967; active means hit-call score of the fitted dose curve at least 0.9, where 1 is the maximum; inactive means score below 0.9); conditions: HepG2 Attagene CIS TGFb reporter, mRNA transcription; actives raise or lower the signal
Outline: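 Transient MRTU transfection of HepG2 (FuGene 6). Dose 24 h. TriZol RNA, oligo(dT) RT, PCR, 6-FAM primer extension, HpaI cut, CE. Bidirectional fit, DMSO = baseline.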

[4] = ATG_VDRE_CIS: Attagene CIS-FACTORIAL HepG2 Assay for human Vitamin D Receptor Element (VDRE) (AID 2282968; active means hit-call score of the fitted dose curve at least 0.9, where 1 is the maximum; inactive means score below 0.9); conditions: HepG2 VDRE cis-reporter transcription, actives raise or lower the signal
Outline: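 Cell-based multiplexed reporter format in human liver HepG2 cells, 24 h post-dose. Fluorescence from capillary electrophoresis of reporter cDNA gives the signal, with DMSO as negative control and baseline.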

[5] = molecular target: Estrogen receptor (Homo sapiens) (UniProt P03372); assay: ATG_ERa_TRANS: Attagene TRANS-FACTORIAL HepG2 Assay for human Estrogen Receptor alpha (ERa) (AID 2282970); conditions: HepG2 Attagene TRANS ERa GAL4 reporter, mRNA
Outline: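 Cells: HepG2, transiently transfected. Construct: GAL4-UAS reporter units regulated by exogenous NR-Gal4 chimeras. Time: 24 h. Detection: reporter mRNA by RT-PCR, capillary electrophoresis, fluorescence. Baseline: DMSO, upward fitting.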

[6] = molecular target: X-box-binding protein 1 (Homo sapiens) (UniProt P17861); assay: ATG_Xbp1_CIS: Attagene CIS-FACTORIAL HepG2 Assay for human X-box Binding Protein 1 (XBP1) (AID 2282972; active means hit-call score of the fitted dose curve at least 0.9, where 1 is the maximum; inactive means score below 0.9); conditions: HepG2 XBP1 cis-element reporter, Attagene multiplex; actives raise or lower the signal
Outline: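 Fluorescence-labelled cDNA fragments from reporter transcripts, separated by capillary electrophoresis, give the signal. Source: HepG2 cells transfected with promoter-driven reporter units, harvested 24 h post-dose. DMSO served as reference for bidirectional curve fitting.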

[7] = ATG_M_19_TRANS: Attagene TRANS-FACTORIAL HepG2 Assay for M19 Transcription Factor (Internal Marker) (AID 2282974); conditions: HepG2 Attagene TRANS-FACTORIAL M19 internal marker reporter
Outline: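 HepG2 cells transiently transfected with multiple GAL4-UAS reporter transcription units were exposed to chemicals for 24 h. Reporter mRNA was read by RT-PCR, 6-FAM primer extension, HpaI digestion and capillary electrophoresis; gain of signal fitted relative to DMSO.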

[8] = ATG_GAL4_TRANS: Attagene TRANS-FACTORIAL HepG2 Assay for GAL4 (Internal Marker) (AID 2282976); conditions: HepG2 Attagene TRANS GAL4 internal marker reporter
Outline: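 In transfected human HepG2 liver cells dosed 24 h, GAL4 reporter mRNA serves as a baseline marker. Detection by RT-PCR with fluorescent capillary electrophoresis, activity fitted upward relative to DMSO.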

[9] = molecular target: Bile acid receptor (Homo sapiens) (UniProt Q96RI1); assay: ATG_FXR_TRANS: Attagene TRANS-FACTORIAL HepG2 Assay for Farnesoid X Receptor (FXR) (AID 2282979); conditions: HepG2 Attagene TRANS FXR-GAL4 reporter transcription;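 further: hits raise reporter mRNA above DMSO so AC50 marks FXR activation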
Outline: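 Reporter transcripts from transfected HepG2 cells were measured 24 h after dosing, using RT-PCR with capillary electrophoresis of 6-FAM-labelled fragments. The read-out reflects activity of exogenous FXR-Gal4 chimera on GAL4-UAS units, with induction relative to DMSO.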

[10] = molecular target: Oxysterols receptor LXR-alpha (Homo sapiens) (UniProt Q13133); assay: ATG_LXRa_TRANS: Attagene TRANS-FACTORIAL HepG2 Assay for human Liver X Receptor alpha (LXRa) (AID 2282980); conditions: HepG2 Attagene TRANS reporter, LXRa transactivation
Outline: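 Chemical-induced reporter mRNA measured by RT-PCR with fluorescent labelling and capillary electrophoresis after 24 h dosing of transiently transfected HepG2 cells expressing exogenous NR-Gal4 chimeras; increases scored against DMSO baseline.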

[11] = molecular target: Oxysterols receptor LXR-beta (Homo sapiens) (UniProt P55055); assay: ATG_LXRb_TRANS: Attagene TRANS-FACTORIAL HepG2 Assay for human Liver X Receptor beta (LXRb) (AID 2282981); conditions: HepG2 Attagene TRANS GAL4-LXRb reporter, mRNA
Outline: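 Gain-of-signal mRNA reporter endpoint, DMSO as negative control. Transiently transfected HepG2 cells carrying the NR-Gal4 chimera and GAL4-UAS reporter units were treated 24 h; transcripts quantified by RT-PCR and capillary electrophoresis fluorescence.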

[12] = molecular target: Hepatocyte nuclear factor 4-alpha (Homo sapiens) (UniProt P41235); assay: ATG_HNF4a_TRANS: Attagene TRANS-FACTORIAL HepG2 Assay for human Hepatocyte Nuclear Factor 4 alpha (HNF4a) (AID 2282982); conditions: HepG2 HNF4a transactivation reporter, mRNA readout
Outline: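 Gain-of-signal mRNA induction, relative to DMSO vehicle, was read after 24 h compound treatment of HepG2 cells bearing transfected GAL4-UAS reporters. Detection used RT-PCR, 6-FAM primer extension and capillary electrophoresis.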

[13] = molecular target: Nuclear receptor subfamily 4 group A member 2 (Homo sapiens) (UniProt P43354); assay: ATG_NURR1_TRANS: Attagene TRANS-FACTORIAL HepG2 Assay for human Nuclear Receptor Related Protein 1 (NURR1) (AID 2282985); conditions: HepG2 Attagene TRANS reporter, mRNA readout
Outline: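 HepG2 / transient MRTU transfection / 24 h compound exposure / RT-PCR + CE fluorescence of reporter mRNA / gain-of-signal vs DMSO.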

[14] = molecular target: Transcriptional activator Myb (Homo sapiens) (UniProt P10242); assay: ATG_Myb_CIS: Attagene CIS-FACTORIAL HepG2 Assay for human Myeloblastosis (Myb) Proto-Oncogene Transcription Factor (AID 2282986; active means hit-call score of the fitted dose curve at least 0.9, where 1 is the maximum; inactive means score below 0.9); conditions: HepG2 Attagene CIS-FACTORIAL Myb reporter transcription; actives raise or lower the signal
Outline: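 HepG2 cells were transiently transfected with cis-regulated multiple reporter transcription units reflecting endogenous Myb activity, then exposed to compound for 24 hours. Reporter mRNA was measured by RT-PCR with capillary electrophoresis; bidirectional fitting versus DMSO baseline.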

[15] = ATG_M_32_TRANS: Attagene TRANS-FACTORIAL HepG2 Assay for M32 Transcription Factor (Internal Marker) (AID 2282984); conditions: HepG2 Attagene TRANS M32 internal marker reporter;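 further: transcript level of a background control reporter unit measured by RT-PCR and capillary electrophoresis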
Outline: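 Capillary electrophoresis of 6-FAM-labelled reporter fragments gives the signal; data fitted for gain over DMSO negative control. Source: HepG2 cells bearing transient multiple reporter transcription units, 24 h exposure.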

[16] = molecular target: Glucocorticoid receptor (Homo sapiens) (UniProt P04150); assay: ATG_GR_TRANS: Attagene TRANS-FACTORIAL HepG2 Assay for human Glucocorticoid Receptor (GR) (AID 2282978); conditions: HepG2 Attagene TRANS GR reporter, mRNA transcription;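 further: activators score as hits since higher reporter transcript over DMSO is fitted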
Outline: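 HepG2 cells transiently transfected with multiplexed reporter units in which chimeric NR-GAL4 proteins drive GAL4-UAS reporters; 24 h compound exposure. Reporter mRNA measured by RT-PCR, 6-FAM labelling, HpaI digestion and capillary electrophoresis; gain-of-signal fitted versus DMSO.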

[17] = ATG_M_06_TRANS: Attagene TRANS-FACTORIAL HepG2 Assay for M06 Transcription Factor (Internal Marker) (AID 2282983); conditions: HepG2 Attagene TRANS M06 internal marker reporter
Outline: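 Cells: HepG2, transient multi-reporter transfection. Exposure: 24 h. Detection: RT-PCR, 6-FAM labelling, HpaI digestion (2 h, 37 °C), capillary electrophoresis. Baseline: DMSO.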

[18] = molecular target: Steroid hormone receptor ERR1 (Homo sapiens) (UniProt P11474); assay: ATG_ERRa_TRANS: Attagene TRANS-FACTORIAL HepG2 Assay for human Estrogen-Related Receptor alpha (ERRa) (AID 2282971); conditions: HepG2 Attagene TRANS reporter, ERRa transactivation
Outline: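 Reporter transcripts from ERRa-Gal4 chimera activity measured in transiently transfected human HepG2 cells 24 hours after dosing, using RT-PCR with 6-FAM primer extension, HpaI digestion and capillary electrophoresis; DMSO is baseline.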

[19] = molecular target: Estrogen-related receptor gamma (Homo sapiens) (UniProt P62508); assay: ATG_ERRg_TRANS: Attagene TRANS-FACTORIAL HepG2 Assay for human Estrogen-Related Receptor gamma (ERRg) (AID 2282977); conditions: HepG2 Attagene TRANS reporter, ERRg transactivation;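 further: hits increase reporter signal over DMSO so potencies reflect activators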
Outline: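 HepG2 cells transiently transfected with multiplexed GAL4-UAS reporter units and chimeric NR-Gal4 constructs were exposed to test chemicals for 24 h. Reporter mRNA was measured by RT-PCR, 6-FAM primer extension, HpaI digestion and capillary electrophoresis; gain-of-signal versus DMSO.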

Measured: AC50

Sequence of Oxysterols receptor LXR-beta (Homo sapiens) (P55055 whole entry, looked up, the tested form may be a part): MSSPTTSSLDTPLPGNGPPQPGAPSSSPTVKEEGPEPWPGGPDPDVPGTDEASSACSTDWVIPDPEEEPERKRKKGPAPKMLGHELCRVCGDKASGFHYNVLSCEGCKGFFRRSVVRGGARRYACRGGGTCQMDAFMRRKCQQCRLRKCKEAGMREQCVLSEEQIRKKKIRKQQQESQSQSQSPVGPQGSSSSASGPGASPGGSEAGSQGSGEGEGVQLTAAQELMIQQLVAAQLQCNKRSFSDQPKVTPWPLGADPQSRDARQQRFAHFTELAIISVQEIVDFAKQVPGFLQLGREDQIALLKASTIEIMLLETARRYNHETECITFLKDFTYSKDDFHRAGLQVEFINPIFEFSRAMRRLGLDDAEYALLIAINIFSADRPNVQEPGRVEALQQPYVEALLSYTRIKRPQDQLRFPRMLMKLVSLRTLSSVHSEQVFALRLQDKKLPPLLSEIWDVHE
Sequence of Hepatocyte nuclear factor 4-alpha (Homo sapiens) (P41235 whole entry, looked up, the tested form may be a part): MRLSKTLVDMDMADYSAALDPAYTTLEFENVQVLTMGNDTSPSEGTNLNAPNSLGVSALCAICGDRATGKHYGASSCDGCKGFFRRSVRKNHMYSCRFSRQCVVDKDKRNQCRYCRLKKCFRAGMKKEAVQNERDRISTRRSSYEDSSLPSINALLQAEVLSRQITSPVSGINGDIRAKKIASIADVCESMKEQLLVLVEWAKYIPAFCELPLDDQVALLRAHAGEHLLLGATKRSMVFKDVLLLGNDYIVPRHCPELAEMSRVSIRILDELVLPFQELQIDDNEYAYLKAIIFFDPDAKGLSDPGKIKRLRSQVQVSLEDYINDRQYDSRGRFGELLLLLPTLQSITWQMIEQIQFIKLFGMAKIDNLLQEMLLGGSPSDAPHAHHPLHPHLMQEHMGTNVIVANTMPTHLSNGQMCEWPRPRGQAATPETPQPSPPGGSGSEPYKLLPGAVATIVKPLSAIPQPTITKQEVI
Sequence of Estrogen receptor (Homo sapiens) (P03372 whole entry, looked up, the tested form may be a part): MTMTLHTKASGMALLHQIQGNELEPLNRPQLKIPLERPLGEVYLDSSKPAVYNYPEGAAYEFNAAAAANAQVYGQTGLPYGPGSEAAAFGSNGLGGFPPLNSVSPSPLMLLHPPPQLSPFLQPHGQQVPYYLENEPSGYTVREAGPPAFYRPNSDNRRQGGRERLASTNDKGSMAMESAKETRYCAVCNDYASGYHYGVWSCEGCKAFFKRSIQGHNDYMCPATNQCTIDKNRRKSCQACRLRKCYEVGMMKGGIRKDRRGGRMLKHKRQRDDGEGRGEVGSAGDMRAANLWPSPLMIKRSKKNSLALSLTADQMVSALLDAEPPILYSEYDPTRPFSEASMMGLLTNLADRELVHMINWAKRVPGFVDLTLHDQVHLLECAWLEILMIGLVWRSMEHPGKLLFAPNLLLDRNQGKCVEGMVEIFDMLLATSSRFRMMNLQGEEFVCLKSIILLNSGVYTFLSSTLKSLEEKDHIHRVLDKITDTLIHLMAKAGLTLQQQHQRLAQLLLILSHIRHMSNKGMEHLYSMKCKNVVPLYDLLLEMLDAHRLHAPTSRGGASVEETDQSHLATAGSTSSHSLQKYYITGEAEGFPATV
Sequence of Nuclear receptor subfamily 4 group A member 2 (Homo sapiens) (P43354 whole entry, looked up): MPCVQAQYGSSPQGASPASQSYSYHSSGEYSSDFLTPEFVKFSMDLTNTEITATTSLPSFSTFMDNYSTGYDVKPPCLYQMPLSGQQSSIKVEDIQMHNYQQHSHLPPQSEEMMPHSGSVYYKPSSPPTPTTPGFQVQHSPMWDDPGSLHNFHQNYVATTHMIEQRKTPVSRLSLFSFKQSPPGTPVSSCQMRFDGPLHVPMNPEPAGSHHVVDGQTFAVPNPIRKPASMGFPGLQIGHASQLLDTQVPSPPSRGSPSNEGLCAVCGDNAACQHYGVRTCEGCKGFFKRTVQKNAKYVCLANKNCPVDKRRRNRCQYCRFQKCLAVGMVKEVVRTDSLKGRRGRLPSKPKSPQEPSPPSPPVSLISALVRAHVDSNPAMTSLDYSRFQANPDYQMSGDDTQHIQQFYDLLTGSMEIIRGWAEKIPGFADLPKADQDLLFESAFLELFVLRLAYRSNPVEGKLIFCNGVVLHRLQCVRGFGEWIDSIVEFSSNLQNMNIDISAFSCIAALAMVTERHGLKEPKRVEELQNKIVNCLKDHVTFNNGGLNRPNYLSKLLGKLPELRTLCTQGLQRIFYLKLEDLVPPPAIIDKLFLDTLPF
Sequence of X-box-binding protein 1 (Homo sapiens) (P17861 whole entry, looked up, the tested form may be a part): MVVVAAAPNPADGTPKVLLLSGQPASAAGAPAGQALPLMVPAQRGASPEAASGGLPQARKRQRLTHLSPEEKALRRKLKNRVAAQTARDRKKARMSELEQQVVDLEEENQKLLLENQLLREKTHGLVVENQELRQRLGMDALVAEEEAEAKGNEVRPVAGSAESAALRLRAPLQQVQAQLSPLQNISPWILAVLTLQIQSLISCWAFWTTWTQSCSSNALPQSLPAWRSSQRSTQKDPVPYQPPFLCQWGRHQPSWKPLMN
Sequence of Transcriptional activator Myb (Homo sapiens) (P10242 whole entry, looked up): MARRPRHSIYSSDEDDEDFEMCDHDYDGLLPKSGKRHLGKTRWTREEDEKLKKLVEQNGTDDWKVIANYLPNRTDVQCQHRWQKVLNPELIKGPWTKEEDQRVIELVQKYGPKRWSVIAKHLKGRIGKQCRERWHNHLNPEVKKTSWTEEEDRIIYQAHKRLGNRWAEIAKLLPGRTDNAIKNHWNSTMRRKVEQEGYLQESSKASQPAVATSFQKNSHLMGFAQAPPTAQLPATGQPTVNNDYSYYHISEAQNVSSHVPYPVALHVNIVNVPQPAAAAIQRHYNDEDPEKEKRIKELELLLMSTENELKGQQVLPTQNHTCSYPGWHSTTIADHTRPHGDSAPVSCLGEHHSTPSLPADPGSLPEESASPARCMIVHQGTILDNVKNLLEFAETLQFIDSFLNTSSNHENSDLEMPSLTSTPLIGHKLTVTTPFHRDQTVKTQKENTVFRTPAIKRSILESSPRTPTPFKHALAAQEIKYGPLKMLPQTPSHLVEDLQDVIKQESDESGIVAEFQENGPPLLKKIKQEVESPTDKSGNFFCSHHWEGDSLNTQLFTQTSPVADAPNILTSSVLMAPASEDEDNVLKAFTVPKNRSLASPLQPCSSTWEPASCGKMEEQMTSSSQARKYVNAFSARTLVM
Sequence of Bile acid receptor (Homo sapiens) (Q96RI1 whole entry, looked up, the tested form may be a part): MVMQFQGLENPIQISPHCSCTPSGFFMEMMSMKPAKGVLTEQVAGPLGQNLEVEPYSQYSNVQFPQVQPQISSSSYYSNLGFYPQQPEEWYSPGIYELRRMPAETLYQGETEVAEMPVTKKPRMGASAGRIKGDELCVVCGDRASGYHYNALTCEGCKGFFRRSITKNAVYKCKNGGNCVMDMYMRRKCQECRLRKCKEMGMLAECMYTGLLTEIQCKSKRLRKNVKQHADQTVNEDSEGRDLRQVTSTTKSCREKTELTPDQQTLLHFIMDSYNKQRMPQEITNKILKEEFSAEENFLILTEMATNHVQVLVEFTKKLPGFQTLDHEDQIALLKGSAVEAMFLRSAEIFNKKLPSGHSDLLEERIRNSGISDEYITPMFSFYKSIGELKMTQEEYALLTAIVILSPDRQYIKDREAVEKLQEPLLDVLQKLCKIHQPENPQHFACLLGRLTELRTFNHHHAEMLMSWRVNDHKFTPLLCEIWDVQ
Sequence of Glucocorticoid receptor (Homo sapiens) (P04150 whole entry, looked up, the tested form may be a part): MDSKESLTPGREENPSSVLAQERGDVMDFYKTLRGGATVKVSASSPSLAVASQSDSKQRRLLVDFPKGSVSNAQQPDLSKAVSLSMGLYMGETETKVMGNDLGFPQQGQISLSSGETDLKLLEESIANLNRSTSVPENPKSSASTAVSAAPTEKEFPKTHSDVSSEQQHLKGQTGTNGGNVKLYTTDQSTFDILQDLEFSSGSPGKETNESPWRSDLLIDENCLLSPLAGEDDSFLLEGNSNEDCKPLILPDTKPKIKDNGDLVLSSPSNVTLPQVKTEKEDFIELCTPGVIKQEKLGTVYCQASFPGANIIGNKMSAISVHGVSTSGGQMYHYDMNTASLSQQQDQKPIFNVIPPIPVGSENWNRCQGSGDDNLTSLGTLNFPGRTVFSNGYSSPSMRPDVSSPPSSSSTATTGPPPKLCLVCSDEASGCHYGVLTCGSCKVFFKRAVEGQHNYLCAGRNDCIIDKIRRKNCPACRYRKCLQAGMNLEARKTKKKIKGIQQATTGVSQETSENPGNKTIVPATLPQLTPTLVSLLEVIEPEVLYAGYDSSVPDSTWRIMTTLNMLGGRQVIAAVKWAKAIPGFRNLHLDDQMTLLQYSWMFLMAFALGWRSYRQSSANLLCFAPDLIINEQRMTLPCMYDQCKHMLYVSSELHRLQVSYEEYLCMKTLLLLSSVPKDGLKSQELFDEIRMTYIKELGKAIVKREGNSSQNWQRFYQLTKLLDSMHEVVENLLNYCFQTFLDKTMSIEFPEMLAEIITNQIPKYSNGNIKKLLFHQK
Sequence of Oxysterols receptor LXR-alpha (Homo sapiens) (Q13133 whole entry, looked up, the tested form may be a part): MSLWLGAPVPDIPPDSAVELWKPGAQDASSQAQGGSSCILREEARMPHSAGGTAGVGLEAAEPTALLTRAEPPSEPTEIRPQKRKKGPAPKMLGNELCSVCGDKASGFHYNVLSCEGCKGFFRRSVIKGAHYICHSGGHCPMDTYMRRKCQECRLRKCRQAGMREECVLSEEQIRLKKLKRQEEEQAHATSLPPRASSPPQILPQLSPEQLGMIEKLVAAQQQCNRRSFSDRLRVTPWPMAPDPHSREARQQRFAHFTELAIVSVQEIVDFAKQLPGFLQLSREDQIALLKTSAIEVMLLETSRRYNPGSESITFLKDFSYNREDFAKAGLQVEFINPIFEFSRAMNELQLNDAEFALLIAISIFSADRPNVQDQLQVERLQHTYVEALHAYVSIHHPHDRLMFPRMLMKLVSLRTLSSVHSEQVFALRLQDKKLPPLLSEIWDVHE

CN(C)C(C)(C)CO
inactive: [1] | [2] | [3] | [4] | [5] | [6] | [7] | [8] | [9] | [10] | [11] | [12] | [13] | [14]

COCCC(=O)OC
inactive: [1] | [2] | [3] | [4] | [5] | [6] | [7] | [8] | [10] | [12] | [15] | [14]

CCN(CC)c1ccc2c(c1)Oc1cc(N(CC)CC)ccc1C21OC(=O)c2ccccc21
inactive: [2] | [3] | [5] | [6] | [8] | [16] | [9] | [17] | [15] | [14]
active: [1] 50 µM | [4] 1.32 µM

O=S(=O)(O)CCC(F)(F)C(F)(F)C(F)(F)C(F)(F)F
inactive: [1] | [2] | [3] | [4] | [18] | [6] | [7] | [16] | [11] | [17] | [14]

O=c1cccc[nH]1
inactive: [1] | [2] | [3] | [4] | [6] | [7] | [16] | [11] | [12] | [17] | [15] | [13] | [14]

CC1=CC2C3C=CC(C3)C2C1C (stereo unspecified)
active: [4] 1.81 µM
inactive: [1] | [2] | [3] | [5] | [6] | [9] | [10] | [17] | [13] | [14]

CCCCCCCCCCCCCCCCC
inactive: [1] | [2] | [3] | [4] | [5] | [6] | [19] | [9] | [10] | [11] | [12] | [17] | [15] | [14]

O=C1C=CC(=O)N1c1ccc(Cc2ccc(N3C(=O)C=CC3=O)cc2)cc1
inactive: [1] | [4] | [7] | [8] | [16] | [9] | [10] | [12] | [13] | [14]
active: [2] 56.8 µM | [3] 41.6 µM | [6] 42.6 µM

CCCCOC(=O)[C@H](C)O
inactive: [1] | [2] | [3] | [4] | [5] | [6] | [7] | [8] | [12] | [15] | [13] | [14]

OCCCC(F)(F)C(F)(F)C(F)(F)C(F)(F)C(F)(F)C(F)(F)C(F)(F)C(F)(F)F
inactive: [2] | [3] | [4] | [6] | [19] | [9] | [10] | [11] | [12] | [15] | [14]
active: [1] 28.9 µM | [5] 10.9 µM | [13] 7.38 µM
